Data on 13 compounds can be found in PubChem BioAssay (NCI).

Where “and” joins values, the source holds several entries; their conditions need not be identical. Identical values can stand only once. The panel holds about 83,000 compounds, 20% with a hit somewhere; the sample as a whole holds those more often.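 Testing used 96-well plates and a 48-hour single-concentration exposure. Example: -40 means 40% of the starting cells died.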 Values without a mark were called inactive. Calls of active or inactive are those of the source. How the source made its calls: active means growth percent below 10; inactive means the rest.

Some test systems named below: NCI-H23 lung; NCI-H226 lung; NCI-H322M lung; HOP-62 NSCLC; NCI-H460 lung; HOP-92 NSCLC; NCI-H522 lung; A549/ATCC NSCLC; 786-0 renal; COLO 205 colon.
Test in all cases: NCI-60 one-dose screen, 48 h (100 = growth as untreated, 0 = no growth, -100 = all killed)
Holding throughout (conditions): 10 µM unless noted

Take `CCCn1c(NC(=O)c2cccc(C(N)=O)c2)nc2cc(CN3CCCCC3)ccc21`: the growth was 88.1% in the experiment on NCI-H23 lung; 101% with NCI-H226 lung; 92% in the experiment with NCI-H322M lung; 95.8% with HOP-62 NSCLC; 101% in the experiment with NCI-H460 lung; 84.8% in the experiment with HOP-92 NSCLC. Moreover, the growth in the experiment with NCI-H522 lung is 83.1%; in the experiment with A549/ATCC NSCLC, 95.7%; in the experiment on 786-0 renal, 9.97% (active); with COLO 205 colon, 88.7%.
With `O=C1c2cccc3c(N4CCN(Cc5ccccc5)CC4)ccc(c23)C(=O)N1c1cccc(-c2nn(-c3ccccc3)cc2-c2nc3ccccc3s2)c1`, the growth in the experiment with NCI-H23 lung is 96%; with NCI-H226 lung it was 82%; in the experiment on NCI-H322M lung, 101%; in the experiment on HOP-62 NSCLC, 123%; with NCI-H460 lung, 110%; with HOP-92 NSCLC it was 105%. For the same compound, the growth in the experiment with NCI-H522 lung is 104%; with A549/ATCC NSCLC it was 113%; with 786-0 renal it was 101%; in the experiment with COLO 205 colon it was 119%.
With `Cc1nn(-c2ccccc2)c2ncn(CC(=O)N/N=C/c3ccccc3O)c(=O)c12`, the growth with NCI-H23 lung was 40.7%; with NCI-H226 lung, 47.6%; in the experiment with NCI-H322M lung, 39.1%; in the experiment with HOP-62 NSCLC, 27.4%; in the experiment with NCI-H460 lung, 17.7%; in the experiment on HOP-92 NSCLC it was 55.8%. The growth was 21% with NCI-H522 lung, 38.9% in the experiment on A549/ATCC NSCLC, 37.2% in the experiment on 786-0 renal and 10.3% in the experiment with COLO 205 colon.
As for `N#Cc1cc(-c2ccnc(Nc3ccc(N4CCN(C5COC5)CC4)cc3)n2)ccc1N1CCCC1`, the growth is 82.9% in the experiment on NCI-H23 lung; 71% with NCI-H226 lung; 63.9% in the experiment with NCI-H322M lung; 64.3% in the experiment on HOP-62 NSCLC; 49.9% in the experiment with NCI-H460 lung; 52.5% in the experiment with HOP-92 NSCLC. Besides, the growth was 65.6% in the experiment with NCI-H522 lung, 67.3% in the experiment with A549/ATCC NSCLC, 16.9% with 786-0 renal and 86.1% in the experiment on COLO 205 colon.
As for `COc1ccc(NC(=O)NN2C(=O)c3ccccc3N(C)C2c2ccc(OC)cc2)cc1` (stereo not given), the growth in the experiment with NCI-H23 lung is 100%; in the experiment on NCI-H226 lung, 106%; with NCI-H322M lung, 95.8%; in the experiment on HOP-62 NSCLC, 97.8%; in the experiment with NCI-H460 lung it was 109%; in the experiment with HOP-92 NSCLC it was 102%. Further, the growth in the experiment with NCI-H522 lung is 93%; in the experiment on A549/ATCC NSCLC it was 108%; in the experiment with 786-0 renal, 65.8%; with COLO 205 colon it was 103%.
Regarding `COc1cc(C2CC(c3ccc(S(=O)(=O)NCCNc4nc(N(C)C)nc(N5CCOCC5)n4)cc3)=Nc3c(N)nc(N)nc3N2)cc(OC)c1OC` (stereo not given), the growth is 97.4% in the experiment on NCI-H23 lung; 85.1% in the experiment on NCI-H226 lung; 79.8% with NCI-H322M lung; 90.8% with HOP-62 NSCLC; 104% with NCI-H460 lung; 92.7% with HOP-92 NSCLC. Further, the growth is 90.1% in the experiment on NCI-H522 lung, 98.3% with A549/ATCC NSCLC, 94.3% in the experiment with 786-0 renal and 116% in the experiment with COLO 205 colon.
As to `COc1ccc2oc(=O)c(-c3csc(N/N=C(\C)c4cc(OC)c(OC)c(OC)c4)n3)cc2c1`, the growth in the experiment with NCI-H23 lung is 84%; in the experiment with NCI-H226 lung, 89.7%; in the experiment on NCI-H322M lung, 96.8%; with HOP-62 NSCLC it was 109%; in the experiment on NCI-H460 lung, 79.1%; in the experiment on HOP-92 NSCLC it was 96.8%. Besides, the growth in the experiment on NCI-H522 lung is 85.8%; with A549/ATCC NSCLC it was 101%; with 786-0 renal, 90.5%; with COLO 205 colon, 99.8%.
Consider `N#C/C(=C/c1ccc(Cl)cc1)c1nnc(NC(=O)c2ccc(-n3c(=O)[nH]c4ccccc4c3=O)cc2)s1`, for which the growth with NCI-H23 lung was 28.6%; in the experiment on NCI-H226 lung it was 2.1% (active); in the experiment with NCI-H322M lung, 59.5%; in the experiment on HOP-62 NSCLC, 26.6%; with NCI-H460 lung, 10.1%; in the experiment with HOP-92 NSCLC, 39.3%. Further, the growth was 46.4% with NCI-H522 lung, 69.8% in the experiment with A549/ATCC NSCLC, 48.1% in the experiment on 786-0 renal and 68.1% in the experiment on COLO 205 colon.
With `CC(C)(C)c1ccc(OCc2nc3ccccc3n2-c2cccc(N)c2)cc1`, the growth in the experiment on NCI-H23 lung is 50.1% and 100%; in the experiment with NCI-H226 lung, 61.1% and 103%; in the experiment on NCI-H322M lung, 94.8% and 104%; with HOP-62 NSCLC, 88.6% and 102%; with NCI-H460 lung, 78.2% and 109%; in the experiment on HOP-92 NSCLC, 41.6% and 106%. The growth is 74.5% and 103% in the experiment with NCI-H522 lung; 66.6% and 107% in the experiment on A549/ATCC NSCLC; 80.9% and 102% with 786-0 renal; 77.6% and 114% in the experiment on COLO 205 colon.
Take `CN1C(=O)C2(C(C#N)=C(c3ccc(Cl)cc3)Nc3c2c(-c2ccccc2)nn3-c2ccccc2)c2ccccc21` (stereo not given): the growth with NCI-H23 lung was 80%; in the experiment on NCI-H226 lung, 69.3%; with NCI-H322M lung, 87.5%; in the experiment on HOP-62 NSCLC it was 44.5%; in the experiment on NCI-H460 lung it was 92.4%; in the experiment on HOP-92 NSCLC, 75.1%. Further, the growth was 85.8% with NCI-H522 lung, 89.7% in the experiment with A549/ATCC NSCLC, 97.2% in the experiment with 786-0 renal and 85.9% with COLO 205 colon.
In the case of `Cn1cc(-c2cc(N)n3nc(-c4c[nH]c5ccccc45)cc3n2)c2cc(Cl)ccc21`, the growth with NCI-H23 lung was -70.7% (active); in the experiment with NCI-H226 lung, 16.6%; with NCI-H322M lung, -35.3% (active); in the experiment on HOP-62 NSCLC, -73.7% (active); in the experiment on NCI-H460 lung, -59.5% (active); in the experiment on HOP-92 NSCLC it was -68.5% (active). Also, the growth was -71.9% (active) in the experiment with NCI-H522 lung, -37.8% (active) in the experiment with A549/ATCC NSCLC, -67.8% (active) in the experiment with 786-0 renal and -90.8% (active) in the experiment with COLO 205 colon.
As for `Cc1ccccc1NC(=O)c1cccc(NC(=O)CCl)c1`, the growth with NCI-H23 lung is 52.8%; with NCI-H226 lung, 42.4%; with NCI-H322M lung, 101%; in the experiment on HOP-62 NSCLC it was 32.3%; in the experiment on NCI-H460 lung, 41.6%; with HOP-92 NSCLC, 70%. Further, the growth was -71.7% (active) with NCI-H522 lung, 59.1% in the experiment with A549/ATCC NSCLC, 16.6% in the experiment on 786-0 renal and 76.5% with COLO 205 colon.
On to `COC(=O)c1c(C(=O)OC)c2c3ccccc3c3ccccc3n2c1C(=O)C(F)(F)F`, for which the growth in the experiment on NCI-H23 lung is 89.1%; in the experiment with NCI-H226 lung, 80%; with NCI-H322M lung, 101%; in the experiment on HOP-62 NSCLC, 107%; with NCI-H460 lung it was 105%; in the experiment on HOP-92 NSCLC it was 97.2%. The growth in the experiment with NCI-H522 lung is 96.4%; with A549/ATCC NSCLC, 111%; with 786-0 renal, 102%; with COLO 205 colon, 108%.
